Methyltransferases – Primary Screen for Target Class Profiling of Small Molecule Inhibitors of Methyltransferases; purified enzyme, MTase-Glo SAH luminescence; hits give low values; calls only at 40 µM; 3.9% of 25,000 active; AID 1745853, 2022; call rule not given here
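Each enzyme was reacted with SAM and its substrate, with compounds tested once at 40 uM; SAH formed was read by MTase-Glo luminescence.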
* = called active by the depositor; i = inactive; + = active, no number; ! = a repeat was not active. The sample as a whole holds a higher share of hits than the screen did. % is set by controls: 0 for no effect and ±100 for the full control effect.

SMILES	Methyltransferases
CCN(Cc1ccccc1)c1nc2c(S(=O)(=O)c3ccccc3)nnn2c2ccccc12	i
CCc1cc(Nc2nccc(-c3c(-c4ccc(OC)c(C(=O)Nc5c(F)cccc5F)c4)nc4ccccn34)n2)c(OC)cc1N1CCC(N2CCN(S(C)(=O)=O)CC2)CC1	+
CCCn1c(=O)c2cc(Cl)ccc2n2c(=O)n(Cc3cccc(Cl)c3)nc12	i
CCc1ccccc1N1C(=O)c2cc(-c3ccccc3)nn2CC1(C)C(=O)NCCCOC (stereo unspecified)	i
CCCCN1C(=O)c2cc(C(=O)Nc3ccccc3C)nn2CC1(C)C(=O)NC1CCCC1 (stereo unspecified)	i
CC(C)[C@@](C)(O)[C@@H]1CN(c2nc(-c3[nH]nc4ncccc34)c(F)cc2Cl)CCN1	+
CC(C)N(CCCNC(=O)Nc1ccc(C(C)(C)C)cc1)C[C@H]1O[C@@H](n2ccc3c(N)ncnc32)[C@H](O)[C@@H]1O	+!
COC(=O)C1=CO[C@@H](O[C@@H]2O[C@H](CO[C@@H]3O[C@H](COC(=O)/C=C/c4ccc(O)cc4)[C@@H](O)[C@H](O)[C@H]3O)[C@@H](O)[C@H](O)[C@H]2O)[C@@H]2C(CO)=CC[C@H]12	i
CCCn1c(=O)c2ccc(C(=O)NCC(C)C)cc2n2c(=O)n(CC(=O)N(C)c3ccccc3)nc12	i
COc1ccccc1N1CCN(C(=O)Cn2c(=O)n3nc(C)nc3c3ccccc32)CC1	i
COc1ccccc1C(=O)N1CCN(c2nccc(Nc3ccccc3Cl)n2)CC1	i
CCCC1c2cccn2CCN1C(=O)Nc1cc(Cl)ccc1OC (stereo unspecified)	i
CC(=O)Oc1ccc2c(=O)c(C3NC(C(=O)O)Cc4c3[nH]c3ccccc43)coc2c1 (stereo unspecified)	i
OC[C@H]1O[C@@H](n2cnc3cncnc32)[C@H](O)[C@@H]1O	+
CC(CNC(=O)c1cc2n(n1)CC(C)(C(=O)NC1CCCCCC1)N(C)C2=O)c1ccccc1 (stereo unspecified)	i
C[C@@H]1C(=O)O[C@H]2CC34[C@H]5C[C@@H](C(C)(C)C)C36[C@@H](OC(=O)[C@@H]6O)OC4(C(=O)O5)[C@]21O (stereo partly specified)	i
Cc1ccc(S(=O)(=O)/C=C/C#N)cc1	+!
Cc1ccccc1Cn1nc2n(CCC(C)C)c(=O)c3ccc(C(=O)NC(C)C)cc3n2c1=O	i
COc1cccc(CN2C(=O)c3ccc(-c4ccco4)n3CC2(C)C(=O)NCc2ccc(Cl)cc2)c1OC (stereo unspecified)	i
CC(C)CCn1c(=O)c2ccc(C(=O)NC3CCCCC3)cc2n2c(=O)n(Cc3ccccc3)nc12	i
CC1=CC(=O)CC(C)(C)C1/C=C/C(C)OC1OC(COC2OCC(O)C(O)C2O)C(O)C(O)C1O (stereo unspecified)	i
O=C(CCc1ccccc1)N1CCCC(CN2CCCC2)CC1 (stereo unspecified)	i
Nc1ccc(-c2nc3ccc(-c4nc5ccc(N)cc5[nH]4)cc3[nH]2)cc1	i
Cc1cc2nn(CC(=O)Nc3cccc(Cl)c3)c(=O)n2c(Nc2ccc(F)cc2)n1	i
CCOC(=O)c1cc2n(n1)CC(C)(C(=O)NC1CCC(C)CC1)N(c1cc(C)cc(C)c1)C2=O (stereo unspecified)	i
SMILES	Methyltransferases
c1cc(OCCCN2CCCCC2)ccc1CN1CCCCC1	+
Cc1ccc(Cn2c(=O)c3ccccc3n3c(SCC(=O)Nc4ccc(Cl)cc4)nnc23)cc1	i
Cc1ccc(C(=O)Cn2nc3n(C)c(=O)c4ccc(C(=O)NC5CCCCC5)cc4n3c2=O)c(C)c1	i
Cc1cccc(CCNC(=O)Cn2c(=O)oc3cc(S(=O)(=O)N4CCCC4)ccc32)c1	i
CCOC(=O)c1cc2n(n1)CC(C)(C(=O)NC1CCC(C)CC1)N(c1cc(Cl)ccc1C)C2=O (stereo unspecified)	i
CCCN1C(=O)c2cc(C(=O)NCC)nn2CC1(C)C(=O)NC1CCCC1 (stereo unspecified)	i
C=CCc1ccc(O[C@@H]2O[C@H](CO[C@@H]3O[C@@H](C)[C@H](O)[C@@H](O)[C@H]3O)[C@@H](O)[C@H](O)[C@H]2O)cc1	i
Cc1ccc(NC(=O)Cn2nc3n(Cc4ccccc4)c(=O)c4ccccc4n3c2=O)cc1C	i
CC1(C(=O)NC2CCCCCC2)Cn2c(cc3occc32)C(=O)N1Cc1cccc(Cl)c1 (stereo unspecified)	i
O=C(CCCc1nnc2n3nc(-c4ccccc4)nc3c3ccccc3n12)N1CCN(Cc2ccccc2)CC1	i
COc1cccc(N2C(=O)c3cc4occc4n3CC2(C)C(=O)NC2CCC(C)CC2)c1 (stereo unspecified)	i
CCCCN1C(=O)c2cc3ccccc3n2CC1(C)C(=O)NC1CCCC1 (stereo unspecified)	i
Cc1[nH]cnc1C1CCN(c2nc3cccc4c3n2CCC4=O)CC1	+
CC(=O)c1c(C)cccc1O[C@@H]1O[C@H](CO)[C@@H](O)[C@H](O)[C@H]1O	+
O=C(COc1ccc2c(-c3ccccc3)cc(=O)oc2c1)c1ccc(Cl)cc1	i
COc1ccc2cc3n(c2c1)CC(C)(C(=O)NC1CCCC1)N(c1cc(C)cc(C)c1)C3=O (stereo unspecified)	i
Cc1ccc(S(=O)(=O)c2nnn3c2nc(N2CCCC(C)C2)c2ccccc23)cc1 (stereo unspecified)	i
Cc1ccc(NC(=O)Cn2nc3n(CC(C)C)c(=O)c4ccc(C(=O)NCC(C)C)cc4n3c2=O)c(C)c1	i
